ST2 IL33 inh – inhibitors of human ST2 (IL1RL1) binding to IL-33, primary screen, biochemical, AlphaLISA; 78,000 compounds, 2.3% hits; AlphaLISA ST2-Fc/biotin-IL-33 interaction, 1 h; inhibition, % for hits at 17 µM; AID 1259354, 2018; Interleukin-1 receptor-like 1 (Homo sapiens), Q01638; in the data active = inhibition above about 30%
Target sequence (Q01638 whole entry, looked up): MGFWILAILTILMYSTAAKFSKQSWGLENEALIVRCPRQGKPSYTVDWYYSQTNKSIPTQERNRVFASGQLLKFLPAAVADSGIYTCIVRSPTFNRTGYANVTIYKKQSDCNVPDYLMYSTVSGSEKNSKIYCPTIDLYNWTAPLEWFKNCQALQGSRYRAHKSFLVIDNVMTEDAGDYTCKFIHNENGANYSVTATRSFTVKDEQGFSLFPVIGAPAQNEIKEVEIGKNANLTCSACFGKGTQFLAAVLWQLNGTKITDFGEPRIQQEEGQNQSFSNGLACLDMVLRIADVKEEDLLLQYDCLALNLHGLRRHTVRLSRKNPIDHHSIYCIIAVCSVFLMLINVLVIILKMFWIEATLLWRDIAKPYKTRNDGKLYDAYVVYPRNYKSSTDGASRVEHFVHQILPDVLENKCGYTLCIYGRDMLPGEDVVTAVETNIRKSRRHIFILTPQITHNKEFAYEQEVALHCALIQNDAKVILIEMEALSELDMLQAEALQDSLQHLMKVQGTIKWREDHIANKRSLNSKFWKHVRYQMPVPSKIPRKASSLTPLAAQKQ
Numbers without * were called inactive; i = inactive; ! = not active in a repeat. The entries come from a sample that favours hits as a whole.

SMILES	ST2 IL33 inh
COc1cc(C=O)cc(C=O)c1O	i
COc1ccc(CN(C)Cc2ccccc2)cc1	i
CCOC(=O)c1nn(CCc2ccc(OC)cc2)c2c1CN(C(=O)c1cc(C)nc(C)n1)CC2	30.0%*
Cc1ccccc1NC(=O)c1ccc(C)c(S(=O)(=O)Nc2cccc(Br)c2)c1	i
CC1=CC[C@@H]2CN(C(=O)CCc3n[nH]c(C)n3)C[C@@H]2C1	i
COc1ccc(-c2cc(C(=O)Nc3cc(Br)ccc3O)no2)cc1	35.0%*
CCN(CC)S(=O)(=O)c1ccc(-c2csc(=Nc3ccc(F)cc3)n2CCCO)cc1	43.0%*
Cc1c(-c2ccccc2)sc(N)c1C#N	33.0%*
Cc1cc(N2CCN(C)CC2)nc(N2CCN(S(=O)(=O)c3ccc(C)c(C)c3)CC2)n1	i
c1ccc(-n2cccc2CNC2CCCc3nc(-c4cccnc4)ncc32)nc1 (stereo not given)	i
O=C(NC1CCCC1)c1ccc2c(c1)N(Cc1ccc(F)cc1)C(=O)CS2	i
COc1cccc(/C=C2\C(=O)N(c3cccc(Cl)c3)N=C2C)c1	i
c1ccc(N2CCN(Cc3ccco3)CC2)nc1	i
O=C(NCc1cccnc1)c1cnc(N2CCN(c3ccccn3)CC2)c2ccccc12	i
C=CCOc1ccc(C(=O)N2CCOCC2)cc1	31.0%*
O=C(COCc1ccccc1)NCc1cnn2ccccc12	i
COc1ccc(NC(=O)c2ccccc2Br)cc1	i
CC1=NN(c2ccccc2)C(=O)/C1=C\c1ccccc1OCc1ccccc1	40.0%*
COc1ccc(OCC(O)CN2CCN(c3ccccc3F)CC2)c(C(C)(C)C)c1 (stereo not given)	i
CN1CCCN(Cc2cccc(F)c2)CC1	i
CC(=O)N1c2ccccc2NC2=C(C(=O)CCC2)C1c1ccco1 (stereo not given)	i
Cc1ccc(F)c(-c2cc(C)nc(N)n2)c1	i
Cn1cc(C(=O)NCCCN2CCN(c3ccc(F)cc3)CC2)c2c3ccccc3n(C)c2c1=O	i
CCOc1ccc(N(C(C)C(=O)Nc2ccc3c(c2)OCO3)S(C)(=O)=O)cc1 (stereo not given)	i
Cc1cccc(NC2SC(=O)N(c3cccc(C)c3)C2=O)c1 (stereo not given)	i
SMILES	ST2 IL33 inh
COc1cccc(OC)c1OCCCOc1ccccc1OC(C)C	i
CCCC(=O)Nc1cc(Cl)ccc1OCc1cc(=O)n2oc(C)cc2n1	i
O=S(=O)(c1ccccc1)c1nc(-c2ccco2)oc1SCc1ccccc1F	i
Cn1c(=O)c2nc(-c3ccccc3)oc2c2ccccc21	i
O=C1NN(c2ccccc2)C(=O)/C1=C\c1cccc(Br)c1	i
COc1ccc2nc3c(nc2c1)C(=O)c1ccccc1-3	32.0%*
CCn1nc(C)c(CNC(C)Cn2cncn2)c1C (stereo not given)	i
Cc1nc(N2CCN(C)CC2)ncc1C(=O)N1C[C@H]2CC=CC[C@H]2C1	i
O=C(CCCc1ccccc1)Nc1ccccc1-c1ccccc1	i
Cc1nc2ccc3nc(NC(=O)c4ccccc4Cl)sc3c2s1	i
COc1ccc(OCCN(C)Cc2ccccc2)cc1	i
COc1ccc(C(=O)O/N=C2\c3ccccc3-c3nc4ccccc4nc32)cc1	i
Cc1ccc(-c2noc([C@@H]3C[C@H](NC(=O)Nc4cccc(F)c4)CN3C)n2)cc1	i
CCn1nc(CNC(=O)CCc2scnc2C)c2ccccc21	i
CC1CCCCN1C1CN(c2ccnc(C(=O)NCc3ccco3)c2)C1 (stereo not given)	i
COc1cc(NCC2(c3ccccc3)CCN(C)CC2)ncn1	31.0%*
COc1ccc(/C=C2\SC(N3CCOCC3)=NC2=O)c(OC)c1	i
COc1cccc(CN2C(=O)NC(C)(C3CCN(C(=O)/C=C/c4cccc(F)c4)CC3)C2=O)c1OC (stereo not given)	i
CC(=O)c1cc2c(N)c(C(=O)c3ccc(Cl)cc3)sc2nc1C	38.0%*
CCN(CCCNC(=O)c1cc2cc3ccc(Cl)cc3nc2o1)c1ccccc1	34.0%*!
COC(=O)c1sc2ccccc2c1NC(=O)c1cc2c(ccc3ccccc32)oc1=O	i
N#C/C(=C/c1cn(Cc2ccc(Cl)cc2Cl)c2ccccc12)C(=O)NCC1CCCO1 (stereo not given)	32.0%*
Cc1ccc(Cl)cc1N1CCN(C(=O)C(NS(=O)(=O)c2cccs2)C(C)C)CC1 (stereo not given)	i
COc1ccc(N=c2scc(-c3ccc(I)cc3)n2CCO)cc1	55.0%*
CCCC(=O)Oc1ccc(N(C)C2=NS(=O)(=O)c3ccccc32)cc1	i
COc1ccc(-c2nc(N3CCOCC3)nc3nn4c(C)cc(C)nc4c23)cc1	i

Screens from PubChem BioAssay.
